Reference: PubChem BioAssay

test system: not listed separately; test: hepatitis C replication reporter changes, two-sided – Huh7 cells, luciferase reporter, HCV replication inhibitor project, primary screen (AID 1109); details: Huh7 HCV replicon luciferase reporter, 48 h; higher = more signal;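 note: huh7 hepatoma cells harbouring a luciferase neomycin HCV replicon reporter; luciferase luminescence as measure of HCV replicon replication; test concentration not given here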

Structure (SMILES) | z-score
[N-]=[N+]=Nc1ccccc1[C@H]1OC(c2ccc(OCCCO)cc2)=N[C@@]1(CCS(=O)(=O)c1ccccc1)C(=O)O | 0.86
CC=CC(O)C1C=CC2C(=O)N(c3ccccc3)C(=O)C2N1Nc1ccc(C(C)C)cc1 (configuration not stated) | 0.837
COc1cccc(C(=O)O[C@H]2CC[C@]3(C)C4=C(CCC3C2(C)C)[C@]2(C)CC[C@H]([C@H](C)CCCC(C)C)[C@@]2(C)CC4)c1 (some centres not stated) | 0.004
CC(=O)NCCCC[C@@H]1NC(=O)[C@H]2C[C@@H](C(=O)NCCCCCC[N+](C)(C)C)[C@@H](c3cccc(OCCO)c3)N2C1=O | -0.0914
CC(C)c1ccc(NN2C(C(O)c3cccc(O)c3)C=CC3C(=O)N(c4ccccc4)C(=O)C32)cc1 (configuration not stated) | 0.141
O=C(CS)NCCCCCCNC(=O)[C@H]1C[C@H]2C(=O)N3CCC[C@H]3C(=O)N2[C@H]1c1cccc(OCCO)c1 | -0.36
C=C(C(=O)CC[C@H](OC(C)=O)c1ccc(OCCO)cc1)C(C)C | -4.11

molecular target: Left-right determination factor 2 (Homo sapiens) (UniProt O00292); test: small molecules binding LEFTY2 protein – biochemical, small-molecule microarray, 635 nm fluorescence scan, primary screen (AID 1110); details: higher = more signal
Sequence (O00292 whole entry, looked up): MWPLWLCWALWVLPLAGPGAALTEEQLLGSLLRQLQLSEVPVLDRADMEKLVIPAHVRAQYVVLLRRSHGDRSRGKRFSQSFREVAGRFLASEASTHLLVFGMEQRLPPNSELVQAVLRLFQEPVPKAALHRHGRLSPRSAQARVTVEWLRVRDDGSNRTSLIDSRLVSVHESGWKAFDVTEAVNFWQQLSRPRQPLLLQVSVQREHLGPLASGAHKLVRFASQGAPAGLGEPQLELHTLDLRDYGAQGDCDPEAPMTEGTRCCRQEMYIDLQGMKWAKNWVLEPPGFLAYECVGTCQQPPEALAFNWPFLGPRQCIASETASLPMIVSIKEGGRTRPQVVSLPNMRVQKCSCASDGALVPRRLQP

Structure (SMILES) | composite z-score
COCCOC(=O)N1C(=O)[C@@]2(c3cc(C#CCC(C(=O)OC)C(=O)OC)ccc31)[C@H](C(=O)N1CCCCCCC1)[C@H]1C(=O)O[C@H](c3ccccc3)[C@H](c3ccccc3)N1[C@@H]2c1ccc(OCCO)cc1 | 1.33
C=C(CCCC)/C(=C/C[C@H](OC(C)=O)c1ccc(CO)o1)c1cnc2ccccc2c1 | 0.487
[N-]=[N+]=NCc1ccccc1[C@@H]1OC(c2ccc(OCCCO)cc2)=N[C@]1(Cc1ccccc1)C(=O)N1CCCCC1 | 0.232
C=CCNC(=O)[C@@H]1[C@H]2C(=O)O[C@H](c3ccccc3)[C@H](c3ccccc3)N2[C@H](c2ccc(OCCO)cc2)[C@@]12C(=O)Nc1ccccc12 | 0.302
O=C1OCCC=C[C@H]2OC34C=CCN(Cc5ccccc5)C(=O)[C@H]3N(CCCCCO)C(=O)[C@@H]4C12 (some centres not stated) | -1.24
COc1ccccc1CN1C(=O)c2ccccc2[C@@H](C(=O)NCCN2CCOCC2)[C@@H]1c1ccc(CO)cc1 | -0.725
CN1CCC(CCCO)=CC1c1ccc(CN2CCCC2)cc1 (configuration not stated) | 1.3
COCCOC(=O)N1C(=O)[C@@]2(c3cc(C#CCCO)ccc31)[C@H](c1ccc(O)cc1)N1[C@H](c3ccccc3)[C@H](c3ccccc3)OC(=O)[C@H]1[C@@H]2C(N)=O | -0.597
C[C@]1(C(=O)NCc2ccccc2)c2ccccc2C(=O)N(Cc2ccc(OC(F)(F)F)cc2)[C@H]1c1ccc(CO)cc1 | -0.579
COc1ccc([Si](C)(C)[C@@H]2[C@@H](CCn3cc([C@H](O)c4ccccc4)nn3)O[C@]3(C(=O)N(Cc4ccc(N5C(=O)c6cccc7cccc5c67)cc4)c4ccccc43)[C@H]2C)cc1 | -0.556
[N-]=[N+]=NCc1ccccc1C[C@@]1(C(=O)NCC(O)CO)N=C(c2ccc(OCCCO)cc2)O[C@@H]1c1ccccc1CN=[N+]=[N-] (some centres not stated) | -0.88
C=CC[C@@H](OC(=O)Nc1ccc(OC)cc1)c1ccc(O)c2ccccc12 | 1.07
CCOC(=O)C[C@H]1[C@H](OC(=O)c2ccccc2-c2ccccc2)[C@@H](NC(=O)c2ccc3ccccc3c2)c2cc(OCCCO)ccc2N1C(=O)c1ccc2ccccc2n1 | 0.043
N#Cc1ccc(NN2C(C(O)c3ccc([N+](=O)[O-])cc3)C=CC3C(=O)N(c4ccccc4)C(=O)C32)cc1 (configuration not stated) | 0.0872
[N-]=[N+]=NCc1ccccc1[C@@H]1OC(c2ccc(OCCCO)cc2)=N[C@]1(Cc1ccccc1N=[N+]=[N-])C(=O)NCc1ccccc1 | 0.374
CCOC(=O)C[C@H]1[C@H](OC(=O)c2ccc(-c3ccccc3)cc2)[C@@H](NC(=O)c2ccc3ccccc3c2)c2cc(OCCCO)ccc2N1C(=O)Cc1ccc(OC)cc1 | 0.0216
CC(C)NC(=O)[C@@H]1c2ccccc2C(=O)N(Cc2ccccc2Cl)[C@H]1c1ccc(CO)cc1 | -0.998
CCCCC(CC)C(O)C1C=CC2C(=O)N(c3ccccc3)C(=O)C2N1Nc1ccccc1 (configuration not stated) | -0.354

Structure (SMILES) | composite z-score
CC(C)C[C@@H]1NC(=O)[C@H]2C[C@@H](C(=O)NCCCCCNC(=O)CS)[C@@H](c3cccc(OCCO)c3)N2C1=O | 1.25
CCC[C@@H]1C=C(C(=O)O)[C@H](c2ccc(C)cc2)N1S(=O)(=O)c1ccc(C)cc1 | -0.442
[N-]=[N+]=NCc1ccccc1[C@H]1OC(c2ccc(OCCCO)cc2)=N[C@@]1(CCS(=O)(=O)c1ccccc1)C(=O)N1CCOCC1 | 0.402
C=CC(COC(C)=O)NS(=O)(=O)c1ccc(Br)cc1 (configuration not stated) | 0.65
COCCOC(=O)N1C(=O)[C@@]2(c3cc(C#CCC(C(=O)OC)C(=O)OC)ccc31)[C@H](C(=O)N1CCN(c3ncccn3)CC1)[C@H]1C(=O)O[C@H](c3ccccc3)[C@H](c3ccccc3)N1[C@@H]2c1ccc(OCCO)cc1 | 0.521
Cc1cc(C)c(C(O)C2C=CC3C(=O)N(c4ccccc4)C(=O)C3N2Nc2ccc(C#N)cc2)c(C)c1 (configuration not stated) | 0.219
Cc1ccc(S[C@]2(C(=O)NC3CC3)CC(=O)N(C3CCCCC3)[C@@H]2c2ccc(CO)cc2I)cc1 | 0.0327
CC(C)CNC(=O)[C@@]1(c2ccc([N+](=O)[O-])cc2)CC(=O)N(CC23CC4CC(CC(C4)C2)C3)[C@@H]1c1ccc(CO)cc1I | 0.539
CC(C)c1ccc(NN2C(C(O)c3c(F)cccc3Cl)C=CC3C(=O)N(c4ccccc4)C(=O)C32)cc1 (configuration not stated) | 0.0094
COCCOC(=O)N1C(=O)[C@@]2(c3cc(C#CCNC(N)=O)ccc31)[C@H](c1ccc(O)cc1)N1[C@H](c3ccccc3)[C@H](c3ccccc3)OC(=O)[C@H]1[C@@H]2C(=O)Nc1nc2ccccc2s1 | 0.691
[N-]=[N+]=Nc1ccccc1[C@H]1OC(c2ccc(OCCCO)cc2)=N[C@@]1(CCS(=O)(=O)c1ccccc1)C(=O)O | -0.512
CC=CC(O)C1C=CC2C(=O)N(c3ccccc3)C(=O)C2N1Nc1ccc(C(C)C)cc1 (configuration not stated) | 0.363
COc1cccc(C(=O)O[C@H]2CC[C@]3(C)C4=C(CCC3C2(C)C)[C@]2(C)CC[C@H]([C@H](C)CCCC(C)C)[C@@]2(C)CC4)c1 (some centres not stated) | 0.359
CC(=O)NCCCC[C@@H]1NC(=O)[C@H]2C[C@@H](C(=O)NCCCCCC[N+](C)(C)C)[C@@H](c3cccc(OCCO)c3)N2C1=O | 1.02
CC(C)c1ccc(NN2C(C(O)c3cccc(O)c3)C=CC3C(=O)N(c4ccccc4)C(=O)C32)cc1 (configuration not stated) | -0.136
O=C(CS)NCCCCCCNC(=O)[C@H]1C[C@H]2C(=O)N3CCC[C@H]3C(=O)N2[C@H]1c1cccc(OCCO)c1 | 0.36
C=C(C(=O)CC[C@H](OC(C)=O)c1ccc(OCCO)cc1)C(C)C | 1.03
